Screening data: PubChem, National Center for Advancing Translational Sciences (NCATS)
In the library only some 10% were active in any assay of this set; here they are far more common.
hNpr1 antagonist = blocks ANP-stimulated signaling of human Npr1 receptor; P16066; HEK293 hNpr1 GloSensor cGMP, ANP-stimulated luminescence; Potency, µM (series often up to 46.3 µM), without a hit: top-dose activity change, negative = inhibition, most hits filed as inhibitors; hit rate 1.6% among 76,000; AID 1347048; calls by dose curve; also: nearly all actives have a fitted effect of over 60% in size
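Compound pre-incubated 30 min at room temperature on GloSensor-loaded HEK293 cells stably carrying hNpr1 and the pGS-40F cGMP biosensor. Stimulation uses hNppA at 0.1 nM final; luminescence is taken at baseline and 20 min post-agonist.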
HEK cytotox = kills HEK 293 cells. HEK 293 viability, ATP luminescence (CellTiter-Glo), 48-72 h. Potency, µM (highest dose often 115 µM), for inactives: at the highest dose activity change, negative = cytotoxicity, hits mostly inhibitors. hit rate 6.6% among 94,000. AID 1345083; also: nearly all actives have a fitted effect of over 60% in size
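Read-out: CellTiter-Glo ATP luminescence. Cells: HEK 293, 250 cells/well. Exposure: 48 or 72 hr, 37 degree Celsius.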
FLuc inh = inhibitors of firefly (Photinus pyralis) luciferase. P08659. AID 1347043. Potency, µM (series often up to 115 µM), most hits filed as inhibitors. hit rate 2.5% among 76,000. purified P. pyralis luciferase, luminescence, biochemical; also: nearly all actives have a fitted effect of over 65% in size
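Inhibitors were tested against purified firefly luciferase in a biochemical, low-substrate format (both substrates at 10uM) and luminescence measured with a CCD imager.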
GPT2 inhibitor = inhibitors of human GPT2 alanine aminotransferase | AID 1671188 | Potency, µM (top dose mostly 57.7 µM), for inactives: at the top dose activity change, negative = inhibition, actives largely listed as inhibitors | hit rate 0.25% among 100,000 | Recombinant GPT2, coupled pyruvate oxidase/HRP Amplex Red fluorescence | Q8TD30; also: nearly all actives have a fitted effect of over 60% in size
Target sequence (Q8TD30 whole entry, looked up): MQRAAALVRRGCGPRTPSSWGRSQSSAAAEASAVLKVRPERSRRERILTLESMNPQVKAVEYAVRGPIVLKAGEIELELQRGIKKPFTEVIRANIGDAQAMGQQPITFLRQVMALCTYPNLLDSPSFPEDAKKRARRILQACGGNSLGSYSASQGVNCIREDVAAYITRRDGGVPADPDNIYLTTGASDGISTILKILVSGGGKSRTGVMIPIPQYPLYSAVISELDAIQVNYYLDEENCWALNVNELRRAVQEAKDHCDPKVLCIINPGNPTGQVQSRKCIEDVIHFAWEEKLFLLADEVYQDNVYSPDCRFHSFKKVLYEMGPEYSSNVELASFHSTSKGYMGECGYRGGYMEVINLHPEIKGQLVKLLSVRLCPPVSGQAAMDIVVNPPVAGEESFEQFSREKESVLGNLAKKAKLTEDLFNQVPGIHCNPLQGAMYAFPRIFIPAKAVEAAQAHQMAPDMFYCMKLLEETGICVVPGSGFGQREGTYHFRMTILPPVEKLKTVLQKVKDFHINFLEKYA
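Fluorescence of coupled pyruvate oxidase/HRP/Amplex Red system (50uM Amplex, 30 min, dark) reports pyruvate formed by GPT2. Enzyme reaction: 10ng/uL GPT2, 2mM L-alanine, 250uM a-KG, 30 min room temperature, pH 7.5; 50uM AOA control.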
3T3 cytotox = NIH 3T3 cell cytotoxicity; NIH 3T3 viability, CellTiter-Glo ATP luminescence, 48-72 h; Potency, µM (top dose mostly 96.7 µM), for the others: at the highest dose activity change, negative = cytotoxicity, actives largely listed as inhibitors; hit rate 4.3% among 94,000; also: nearly all actives have a fitted effect of over 55% in size
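NIH 3T3 cells at 400 cells/well received 23 nL of compound by pintool and were incubated 48 or 72 h at 37 °C. Viability was read as ATP-coupled CellTiter-Glo luminescence.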
* = called active by the depositor; [ ] = another dose, or the depositor's remark. Unless noted, calls follow the shape of the dose curve; as a rule, active = well fitted curve in the direction sought with a large enough effect; inconclusive = small, poorly fitted or top-dose-only effect, or another doubt; inactive = no such curve, though single readings can be large; an effect the other way counts as inactive or inconclusive. % is scaled to controls: 0 for no effect and ±100 for the full control effect; potency is read from the fitted curve at half-maximal effect.

How did COC(=O)c1cccc(NC(=O)c2c(OC)cc(=O)n3c2CCCC3)c1 do in these assays?
hNpr1 antagonist: -3%; HEK cytotox: -10%; FLuc inh: inactive; GPT2 inhibitor: -1%; 3T3 cytotox: -23%

What do the screens show for `COc1cncc(NC(=O)C2=NO[C@@H]3CN(Cc4ccccc4)C[C@H]23)c1`?
hNpr1 antagonist: 2%[70.6 µM]; HEK cytotox: -28%[172 µM]; FLuc inh: inactive; GPT2 inhibitor: -6%[88.5 µM]; 3T3 cytotox: inconclusive

Results for O=C(c1nccc2ccccc12)N1CCc2c(nc(-c3ccccc3)[nH]c2=O)C1 ?
hNpr1 antagonist: -4%; HEK cytotox: 25µM*; FLuc inh: inactive; GPT2 inhibitor: inactive; 3T3 cytotox: inconclusive

What do the screens show for `Cc1cc(Cl)ccc1NC(=O)C1CCN(C(=O)c2ncn3c2COC(c2ccc(F)cc2)C3)CC1` (stereo not given)?
hNpr1 antagonist: -20%; HEK cytotox: inconclusive; FLuc inh: inconclusive; GPT2 inhibitor: inactive; 3T3 cytotox: -7%

How did COc1ccc(F)cc1-c1ccc(CN2CCC(NC(=O)Nc3ccc(Cl)cc3)C2)cc1 (stereo not given) do in these assays?
HEK cytotox: 13µM*; 3T3 cytotox: 11µM*

How did COc1ccc(CCC(=O)N2CCC(Oc3ccc(-c4noc(C)n4)cc3)C2)cc1 (stereo not given) do in these assays?
hNpr1 antagonist: -29%; HEK cytotox: inconclusive; FLuc inh: 40µM*; GPT2 inhibitor: inactive; 3T3 cytotox: -24%

How did COc1ccccc1-c1cccc(C(=O)N2CCN(C(=O)c3ccc(F)cc3)CC2)c1 do in these assays?
HEK cytotox: inconclusive; GPT2 inhibitor: inactive; 3T3 cytotox: inconclusive

What do the screens show for `CC(C)C[C@@H]1N[C@H](C(=O)NC(C)C)Cc2cn(Cc3ccccn3)c3cccc1c23`?
hNpr1 antagonist: -12%[70.6 µM]; HEK cytotox: 28µM*; FLuc inh: inactive; GPT2 inhibitor: inconclusive; 3T3 cytotox: 45µM*

Results for COc1ccc(S(=O)(=O)Nc2ccc(C)n(CC(=O)N(C)Cc3ccco3)c2=O)cc1 ?
hNpr1 antagonist: -1%; HEK cytotox: 32µM*; FLuc inh: inactive; GPT2 inhibitor: -1%; 3T3 cytotox: 3%

Results for CCN1C(=O)C2CC3(CCN(C(=O)Nc4ccc5c(c4)OCCO5)CC3)CN2C1=O (stereo not given) ?
hNpr1 antagonist: 0%; HEK cytotox: -16%; FLuc inh: 35µM*; GPT2 inhibitor: -2%; 3T3 cytotox: -2%

How did COc1cccc(CC(=O)N2[C@@H]3CC[C@H]2CC(NC(=O)c2ccc(F)cc2)C3)c1 (stereo not given in full) do in these assays?
hNpr1 antagonist: -4%; HEK cytotox: -20%; FLuc inh: inactive; GPT2 inhibitor: inactive; 3T3 cytotox: -12%

What do the screens show for `COc1ccc(OCC(O)CN2CCC(=O)N(C3CCCC3)Cc3ccccc32)cc1` (stereo not given)?
HEK cytotox: 40µM*; 3T3 cytotox: inconclusive

Results for COCCn1cnc2ccc(-c3cccc(O)c3)nc2c1=O ?
hNpr1 antagonist: 2%[70.6 µM]; HEK cytotox: -21%[172 µM]; FLuc inh: inactive; GPT2 inhibitor: inactive; 3T3 cytotox: 22µM*

Results for Cc1nc(CN2C(=O)OC3(CCN(CCc4ccccc4)CC3)C2(C)c2ccccc2)cs1 (stereo not given) ?
hNpr1 antagonist: -10%; HEK cytotox: inconclusive; FLuc inh: inactive; GPT2 inhibitor: 0%; 3T3 cytotox: -22%

What do the screens show for `Cn1ncc2c(C(=O)NCc3ccc(Cl)cc3)cc(-c3cccc(F)c3)nc21`?
HEK cytotox: 40µM*; 3T3 cytotox: 32µM*

How did COc1ccc(-c2cc(C(=O)NCc3cccs3)c3cnn(C)c3n2)cc1 do in these assays?
HEK cytotox: inconclusive; GPT2 inhibitor: 2%; 3T3 cytotox: inconclusive

How did COC(=O)[C@@H]1[C@H]2C[C@H]3c4[nH]c5ccccc5c4CCN3C[C@@H]2CC[C@@H]1O do in these assays?
GPT2 inhibitor: 2%

What do the screens show for `CCOCCn1c(=O)n(CCn2cc(Cl)cn2)c2cc(C(=O)O)cnc21`?
hNpr1 antagonist: 8%; HEK cytotox: inactive; FLuc inh: inactive; GPT2 inhibitor: inactive[11.5 µM]; 3T3 cytotox: inactive

How did COc1ccccc1-c1[nH]nc2ncc(C(=O)NCC3CCOCC3)nc12 do in these assays?
hNpr1 antagonist: 1%[70.6 µM]; HEK cytotox: -29%[172 µM]; FLuc inh: inactive; GPT2 inhibitor: -6%[88.5 µM]; 3T3 cytotox: 40µM*

How did COc1cccc(CNC(=O)Nc2nc(-c3ccncc3)cs2)c1 do in these assays?
GPT2 inhibitor: -6%

What do the screens show for `COc1ccc(-c2cc(N3CCCC(NC(=O)c4cccn4C)C3)n[nH]2)cc1` (stereo not given)?
hNpr1 antagonist: -18%; HEK cytotox: inconclusive; FLuc inh: 35µM*; GPT2 inhibitor: -11%; 3T3 cytotox: inconclusive

How did Cc1ccncc1-c1c(C)nn2c1N(C(=O)c1cccc(Cl)c1)CCC2 do in these assays?
hNpr1 antagonist: 0%[70.6 µM]; HEK cytotox: -25%[172 µM]; FLuc inh: inactive; GPT2 inhibitor: 3%[88.5 µM]; 3T3 cytotox: inconclusive

Results for CNC(=O)N1CCC(C2CCN(C(=O)NC(C)C)C2)CC1 (stereo not given) ?
hNpr1 antagonist: 1%; HEK cytotox: 2%; FLuc inh: inactive; GPT2 inhibitor: inactive; 3T3 cytotox: -1%

What do the screens show for `CCOC(=O)c1cccc(NC(=O)N2CC[C@@H](CC(=O)O)[C@@H](CC)C2)c1`?
hNpr1 antagonist: 6%[70.6 µM]; HEK cytotox: -13%[172 µM]; FLuc inh: inactive; GPT2 inhibitor: -6%[88.5 µM]; 3T3 cytotox: -18%[174 µM]

Results for Cc1noc2c(N3CCN(Cc4ccccc4)CC3)cc(-c3ccsc3)nc12 ?
hNpr1 antagonist: -27%[70.6 µM]; HEK cytotox: 56µM*; FLuc inh: inactive; GPT2 inhibitor: 2%[88.5 µM]; 3T3 cytotox: inconclusive

Results for COc1ccccc1Nc1ncc2c(n1)CN([S+](=O)([O-])c1ccccc1)CCN2 ?
hNpr1 antagonist: -11%[70.6 µM]; HEK cytotox: 100µM*; FLuc inh: inactive; GPT2 inhibitor: inactive; 3T3 cytotox: inconclusive

Results for O=C(Nc1cccc(C(F)(F)F)c1)c1nc2c(o1)CCN(Cc1cccc(F)c1)CC2 ?
hNpr1 antagonist: inconclusive; HEK cytotox: 50µM*; FLuc inh: inconclusive; GPT2 inhibitor: -2%[88.5 µM]; 3T3 cytotox: inconclusive
